Measurements from article PMC7862700, “An all-to-all approach to the identification of sequence-specific readers for epigenetic DNA modifications on cytosine”.

What was measured:
Test in all cases: DAPPL (digital affinity profiling via proximity ligation, sequencing); 10 mM Tris-HCl pH 7.5, 50 mM NaCl, 1 mM DTT, 4% glycerol, room temperature, 30 min; GST-TFs on glutathione beads, 16-mer random dsDNA library, 0.1% formaldehyde crosslink after washing; high values mean tight binding
Settings in all cases: protein: recombinant; tags: N-terminal GST; dsDNA, one strand shown
ERF = molecular target: T1, ERF (Homo sapiens, UniProt P50548 1-548)
T1 sequence: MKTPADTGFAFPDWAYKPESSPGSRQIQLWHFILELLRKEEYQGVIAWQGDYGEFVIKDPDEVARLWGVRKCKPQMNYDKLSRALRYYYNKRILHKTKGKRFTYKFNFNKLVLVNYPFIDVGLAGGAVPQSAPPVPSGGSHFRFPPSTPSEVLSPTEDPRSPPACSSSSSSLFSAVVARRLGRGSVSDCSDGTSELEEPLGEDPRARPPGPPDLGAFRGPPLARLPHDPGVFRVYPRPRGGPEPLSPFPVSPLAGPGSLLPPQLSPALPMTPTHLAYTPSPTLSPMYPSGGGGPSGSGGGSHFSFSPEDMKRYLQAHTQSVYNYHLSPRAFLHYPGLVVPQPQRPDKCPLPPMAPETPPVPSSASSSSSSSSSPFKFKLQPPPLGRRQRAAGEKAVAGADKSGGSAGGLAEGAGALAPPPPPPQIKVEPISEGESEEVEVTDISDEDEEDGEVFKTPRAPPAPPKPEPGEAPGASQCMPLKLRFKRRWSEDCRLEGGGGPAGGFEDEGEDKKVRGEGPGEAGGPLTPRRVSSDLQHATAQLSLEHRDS
In short: (§1)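 Each value of binding signal is a hexamer's read frequency for a factor divided by the same hexamer's frequency in the tag-only sample. Barcoded, bead-captured GST fusions of human transcription factors made in yeast were pooled with that sample and incubated with 200 nmole of a random double-stranded 16-mer DNA library in Tris/NaCl/DTT/glycerol buffer at room temperature for 30 min. Washing, 0.1% formaldehyde crosslinking, proximity ligation, PCR and Illumina NextSeq500 sequencing followed.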

ETV3L = molecular target: T2, ETV3L (Homo sapiens, UniProt Q6ZN32 1-361)
T2 sequence: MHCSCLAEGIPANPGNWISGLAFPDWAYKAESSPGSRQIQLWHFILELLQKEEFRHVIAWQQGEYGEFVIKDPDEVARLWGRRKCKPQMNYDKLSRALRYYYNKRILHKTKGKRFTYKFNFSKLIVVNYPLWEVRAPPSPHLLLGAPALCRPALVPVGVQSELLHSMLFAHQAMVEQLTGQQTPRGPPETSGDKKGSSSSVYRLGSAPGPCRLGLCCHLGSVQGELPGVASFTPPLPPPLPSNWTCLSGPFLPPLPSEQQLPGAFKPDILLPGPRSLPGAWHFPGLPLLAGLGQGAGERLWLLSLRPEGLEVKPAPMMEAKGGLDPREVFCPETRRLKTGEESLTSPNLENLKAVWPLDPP
In short: as §1

ETS2 = molecular target: T3, ETS2 (Homo sapiens, UniProt P15036 1-469)
T3 sequence: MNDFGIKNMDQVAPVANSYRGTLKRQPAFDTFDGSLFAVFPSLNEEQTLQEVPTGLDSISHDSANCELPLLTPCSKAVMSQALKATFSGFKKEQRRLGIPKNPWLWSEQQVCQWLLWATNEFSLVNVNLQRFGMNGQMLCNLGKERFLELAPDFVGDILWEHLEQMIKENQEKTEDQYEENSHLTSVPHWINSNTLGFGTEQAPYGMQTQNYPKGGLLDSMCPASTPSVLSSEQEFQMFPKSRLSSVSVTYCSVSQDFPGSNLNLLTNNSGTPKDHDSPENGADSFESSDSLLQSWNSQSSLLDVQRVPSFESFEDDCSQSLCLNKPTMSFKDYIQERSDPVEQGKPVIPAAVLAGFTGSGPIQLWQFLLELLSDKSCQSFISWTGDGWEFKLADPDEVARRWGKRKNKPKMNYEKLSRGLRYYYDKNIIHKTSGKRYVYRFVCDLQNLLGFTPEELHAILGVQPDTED
In short: as §1

SPDEF = molecular target: T4, SPDEF (Homo sapiens, UniProt O95238 1-335)
T4 sequence: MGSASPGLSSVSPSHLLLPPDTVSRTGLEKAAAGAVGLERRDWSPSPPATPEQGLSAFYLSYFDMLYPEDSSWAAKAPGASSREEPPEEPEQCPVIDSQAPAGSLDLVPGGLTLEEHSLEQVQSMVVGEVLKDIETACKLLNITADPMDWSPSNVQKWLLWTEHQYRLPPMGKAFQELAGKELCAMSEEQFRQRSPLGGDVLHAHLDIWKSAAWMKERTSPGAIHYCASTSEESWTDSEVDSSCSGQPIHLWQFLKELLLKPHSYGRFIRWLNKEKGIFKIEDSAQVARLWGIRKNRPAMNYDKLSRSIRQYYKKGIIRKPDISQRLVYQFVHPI
In short: as §1

ETV7 = molecular target: T5, ETV7 (Homo sapiens, UniProt Q9Y603 1-341)
T5 sequence: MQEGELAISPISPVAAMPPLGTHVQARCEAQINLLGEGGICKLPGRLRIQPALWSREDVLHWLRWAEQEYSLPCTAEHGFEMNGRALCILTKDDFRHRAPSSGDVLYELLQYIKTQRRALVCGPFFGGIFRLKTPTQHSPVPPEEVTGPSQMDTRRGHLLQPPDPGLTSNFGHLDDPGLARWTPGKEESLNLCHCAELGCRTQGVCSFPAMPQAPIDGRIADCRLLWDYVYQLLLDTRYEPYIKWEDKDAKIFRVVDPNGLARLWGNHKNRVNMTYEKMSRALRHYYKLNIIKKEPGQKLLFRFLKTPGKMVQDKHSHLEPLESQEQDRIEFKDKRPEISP
In short: as §1

ELF5 = molecular target: T6, ELF5 (Homo sapiens, UniProt Q9UKW6-2 1-255)
T6 sequence: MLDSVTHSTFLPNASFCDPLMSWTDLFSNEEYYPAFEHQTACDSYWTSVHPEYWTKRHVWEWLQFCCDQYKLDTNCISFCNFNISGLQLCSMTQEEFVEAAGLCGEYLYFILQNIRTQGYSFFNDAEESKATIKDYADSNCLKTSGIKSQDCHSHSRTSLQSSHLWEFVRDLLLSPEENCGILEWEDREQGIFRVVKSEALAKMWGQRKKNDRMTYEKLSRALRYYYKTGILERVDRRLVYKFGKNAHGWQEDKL
In short: as §1

ETV3 = molecular target: T7, ETV3 (Homo sapiens, UniProt P41162-2 1-143)
T7 sequence: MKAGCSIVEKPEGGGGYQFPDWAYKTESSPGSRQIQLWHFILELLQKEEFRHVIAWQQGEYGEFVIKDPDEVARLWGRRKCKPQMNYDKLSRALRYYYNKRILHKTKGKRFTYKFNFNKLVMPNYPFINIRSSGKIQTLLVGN
In short: as §1

ETV6 = ETV6 (Homo sapiens, UniProt P41212 1-452)
Chain of ETV6 (P41212 whole entry): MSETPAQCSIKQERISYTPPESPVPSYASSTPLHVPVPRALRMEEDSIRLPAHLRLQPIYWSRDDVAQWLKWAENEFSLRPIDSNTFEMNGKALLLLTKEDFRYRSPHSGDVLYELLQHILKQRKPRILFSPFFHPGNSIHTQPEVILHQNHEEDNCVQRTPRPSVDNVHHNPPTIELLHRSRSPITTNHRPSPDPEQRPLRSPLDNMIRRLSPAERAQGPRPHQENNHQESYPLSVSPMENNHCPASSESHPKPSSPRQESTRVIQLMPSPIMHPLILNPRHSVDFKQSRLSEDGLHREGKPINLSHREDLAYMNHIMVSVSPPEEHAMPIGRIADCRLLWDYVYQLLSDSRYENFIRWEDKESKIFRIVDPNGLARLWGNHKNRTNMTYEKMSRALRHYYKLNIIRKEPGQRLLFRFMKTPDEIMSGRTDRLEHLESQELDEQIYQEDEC
In short: as §1

Sequence | binding signal (ERF) | binding signal (ETV3L) | binding signal (ETS2) | binding signal (SPDEF) | binding signal (ETV7) | binding signal (ELF5) | binding signal (ETV3) | binding signal (ETV6)
ATCTGT | 1.21 fold enrichment (6-mer frequency, TF over GST control) | 1.2 fold enrichment (6-mer frequency, TF over GST control) | 1.22 fold enrichment (6-mer frequency, TF over GST control) | 1.17 fold enrichment (6-mer frequency, TF over GST control) | 1.21 fold enrichment (6-mer frequency, TF over GST control) | 1.2 fold enrichment (6-mer frequency, TF over GST control) | 1.11 fold enrichment (6-mer frequency, TF over GST control) | 1.12 fold enrichment (6-mer frequency, TF over GST control)
ATACTG | 1.14 fold enrichment (6-mer frequency, TF over GST control) | 1.23 fold enrichment (6-mer frequency, TF over GST control) | 1.1 fold enrichment (6-mer frequency, TF over GST control) | 1.18 fold enrichment (6-mer frequency, TF over GST control) | 1.09 fold enrichment (6-mer frequency, TF over GST control) | 1.07 fold enrichment (6-mer frequency, TF over GST control) | 1.12 fold enrichment (6-mer frequency, TF over GST control) | 1.07 fold enrichment (6-mer frequency, TF over GST control)
ACTTAC | 1.08 fold enrichment (6-mer frequency, TF over GST control) | 1.09 fold enrichment (6-mer frequency, TF over GST control) | 1.14 fold enrichment (6-mer frequency, TF over GST control) | 1.13 fold enrichment (6-mer frequency, TF over GST control) | 1.14 fold enrichment (6-mer frequency, TF over GST control) | 1.21 fold enrichment (6-mer frequency, TF over GST control) | 1.09 fold enrichment (6-mer frequency, TF over GST control) | 1.13 fold enrichment (6-mer frequency, TF over GST control)
AGATGA | 1.18 fold enrichment (6-mer frequency, TF over GST control) | 1.01 fold enrichment (6-mer frequency, TF over GST control) | 1.05 fold enrichment (6-mer frequency, TF over GST control) | 1.14 fold enrichment (6-mer frequency, TF over GST control) | 1.15 fold enrichment (6-mer frequency, TF over GST control) | 1.05 fold enrichment (6-mer frequency, TF over GST control) | 1.1 fold enrichment (6-mer frequency, TF over GST control) | 1.13 fold enrichment (6-mer frequency, TF over GST control)
CATATC | 1.42 fold enrichment (6-mer frequency, TF over GST control) | 1.38 fold enrichment (6-mer frequency, TF over GST control) | 1.36 fold enrichment (6-mer frequency, TF over GST control) | 1.76 fold enrichment (6-mer frequency, TF over GST control) | 1.24 fold enrichment (6-mer frequency, TF over GST control) | 1.32 fold enrichment (6-mer frequency, TF over GST control) | 1.32 fold enrichment (6-mer frequency, TF over GST control) | 1.26 fold enrichment (6-mer frequency, TF over GST control)
TACGCA | 1.28 fold enrichment (6-mer frequency, TF over GST control) | 1.12 fold enrichment (6-mer frequency, TF over GST control) | 1.2 fold enrichment (6-mer frequency, TF over GST control) | 1.16 fold enrichment (6-mer frequency, TF over GST control) | 1.12 fold enrichment (6-mer frequency, TF over GST control) | 1.11 fold enrichment (6-mer frequency, TF over GST control) | 1.1 fold enrichment (6-mer frequency, TF over GST control) | 1.18 fold enrichment (6-mer frequency, TF over GST control)
ATTAAG | 1.16 fold enrichment (6-mer frequency, TF over GST control) | 1.09 fold enrichment (6-mer frequency, TF over GST control) | 1.01 fold enrichment (6-mer frequency, TF over GST control) | 1.13 fold enrichment (6-mer frequency, TF over GST control) | 1.12 fold enrichment (6-mer frequency, TF over GST control) | 1.02 fold enrichment (6-mer frequency, TF over GST control) | 1.04 fold enrichment (6-mer frequency, TF over GST control) | 1.11 fold enrichment (6-mer frequency, TF over GST control)
AACGAC | 1.14 fold enrichment (6-mer frequency, TF over GST control) | 1.15 fold enrichment (6-mer frequency, TF over GST control) | 1.19 fold enrichment (6-mer frequency, TF over GST control) | 1.16 fold enrichment (6-mer frequency, TF over GST control) | 1.07 fold enrichment (6-mer frequency, TF over GST control) | 1.18 fold enrichment (6-mer frequency, TF over GST control) | 1.11 fold enrichment (6-mer frequency, TF over GST control) | 1.19 fold enrichment (6-mer frequency, TF over GST control)
CCTTCG | 1.36 fold enrichment (6-mer frequency, TF over GST control) | 1.36 fold enrichment (6-mer frequency, TF over GST control) | 1.3 fold enrichment (6-mer frequency, TF over GST control) | 1.33 fold enrichment (6-mer frequency, TF over GST control) | 1.38 fold enrichment (6-mer frequency, TF over GST control) | 1.24 fold enrichment (6-mer frequency, TF over GST control) | 1.12 fold enrichment (6-mer frequency, TF over GST control) | 1.31 fold enrichment (6-mer frequency, TF over GST control)
CTCACT | 1.45 fold enrichment (6-mer frequency, TF over GST control) | 1.52 fold enrichment (6-mer frequency, TF over GST control) | 1.6 fold enrichment (6-mer frequency, TF over GST control) | 1.44 fold enrichment (6-mer frequency, TF over GST control) | 1.56 fold enrichment (6-mer frequency, TF over GST control) | 1.54 fold enrichment (6-mer frequency, TF over GST control) | 1.5 fold enrichment (6-mer frequency, TF over GST control) | 1.6 fold enrichment (6-mer frequency, TF over GST control)
GAAACA | 1.34 fold enrichment (6-mer frequency, TF over GST control) | 1.4 fold enrichment (6-mer frequency, TF over GST control) | 1.34 fold enrichment (6-mer frequency, TF over GST control) | 1.3 fold enrichment (6-mer frequency, TF over GST control) | 1.35 fold enrichment (6-mer frequency, TF over GST control) | 1.39 fold enrichment (6-mer frequency, TF over GST control) | 1.37 fold enrichment (6-mer frequency, TF over GST control) | 1.45 fold enrichment (6-mer frequency, TF over GST control)
GCTCGT | 1.2 fold enrichment (6-mer frequency, TF over GST control) | 1.23 fold enrichment (6-mer frequency, TF over GST control) | 1.12 fold enrichment (6-mer frequency, TF over GST control) | 1.15 fold enrichment (6-mer frequency, TF over GST control) | 1.11 fold enrichment (6-mer frequency, TF over GST control) | 1.1 fold enrichment (6-mer frequency, TF over GST control) | 1.15 fold enrichment (6-mer frequency, TF over GST control) | 1.16 fold enrichment (6-mer frequency, TF over GST control)
TTGCAG | 1.24 fold enrichment (6-mer frequency, TF over GST control) | 1.11 fold enrichment (6-mer frequency, TF over GST control) | 1.19 fold enrichment (6-mer frequency, TF over GST control) | 1.14 fold enrichment (6-mer frequency, TF over GST control) | 1.13 fold enrichment (6-mer frequency, TF over GST control) | 1.08 fold enrichment (6-mer frequency, TF over GST control) | 1.1 fold enrichment (6-mer frequency, TF over GST control) | 1.12 fold enrichment (6-mer frequency, TF over GST control)
TCCGTT | 1.53 fold enrichment (6-mer frequency, TF over GST control) | 1.46 fold enrichment (6-mer frequency, TF over GST control) | 1.54 fold enrichment (6-mer frequency, TF over GST control) | 1.74 fold enrichment (6-mer frequency, TF over GST control) | 1.41 fold enrichment (6-mer frequency, TF over GST control) | 1.66 fold enrichment (6-mer frequency, TF over GST control) | 1.58 fold enrichment (6-mer frequency, TF over GST control) | 1.49 fold enrichment (6-mer frequency, TF over GST control)
CACGAC | 1.22 fold enrichment (6-mer frequency, TF over GST control) | 1.26 fold enrichment (6-mer frequency, TF over GST control) | 1.24 fold enrichment (6-mer frequency, TF over GST control) | 1.19 fold enrichment (6-mer frequency, TF over GST control) | 1.34 fold enrichment (6-mer frequency, TF over GST control) | 1.24 fold enrichment (6-mer frequency, TF over GST control) | 1.15 fold enrichment (6-mer frequency, TF over GST control) | 1.24 fold enrichment (6-mer frequency, TF over GST control)
